A short description of assay [1]: inhibitors of TNFa-induced NFkB p65 translocation, primary screen, imaging, HUVEC, MLSMR starter and 10KST1 sets (AID 438;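 active = inhibition above 20% together with a positive visual image hit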;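 also: compound added about 3h40 before a 20 min TNFalpha stimulation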;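 as to inhibition: signal is the nuclear over cytoplasmic p65 intensity ratio per well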). As to conditions: HUVEC TNFa-induced p65 nuclear translocation; cell count: measured here: nuclei count (cytotoxicity indicator), at 2.08 µM; inhibition: at 2 µM, stronger effect = higher value, 0% TNFa-plus-vehicle, 100% no-TNFa wells.
The nature of assay [2]: inhibitors of mutant huntingtin aggregation, primary screen, imaging, exon1htt(103Q)mCFP cells, high-content imaging (AID 483;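 active = visual image review flags a hit and inhibition of aggregation exceeds 20%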;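 also: compound exposure lasted 3 days before fixation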;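 as to nuclei count: percent of the per-plate median nuclei count of sample wells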). As to conditions: exon1htt(103Q)mCFP cell line, aggregate imaging, at 2 µM; inhibition of aggregation: stronger effect = higher value; nuclei count: measured here: cell count, toxicity.
Assay [3] can be described thus: inhibitors of E-selectin induction by TNFa, primary screen, imaging, HUVEC, immunofluorescence, MLSMR starter and 10KST1 sets (AID 487;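 active = visually confirmed hit in the image check and inhibition above 20%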;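 as to inhibition: signal is fraction of cell area covered by stained E-selectin grains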;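 as to nuclei count: 100% = median nuclei count of all wells on the same plate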). As to conditions: HUVEC TNFalpha-induced E-selectin immunofluorescence imaging, at 2 µM; inhibition: stronger effect = higher value; nuclei count: measured here: cell number, toxicity.
A short description of assay [4]: DUSP6 inhibitors restoring Erk phosphorylation by chemical complementation, primary imaging in DUSP6-transfected HeLa (AID 609;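 active = compounds giving at least 50% inhibition in the cell-based MKP-3 phosphatase rescue imaging test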;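 as to inhibition: phospho-Erk level distribution per well compared with pooled transfected vehicle control wells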). As to conditions: HeLa MKP-3 transfected, phospho-Erk imaging KS statistic, at 10 µM, cells stimulated with TPA for 15 min.
Assay [5] has as its target Dual specificity protein phosphatase 6 (Homo sapiens) (UniProt Q16828). The description is as above. As to conditions: HeLa MKP-3 transfected, phospho-Erk imaging KS statistic; at 10 µM; stronger effect = higher value; cells stimulated with TPA for 15 min.
Assay [6] deals with Voltage-gated potassium channel subunit beta-2 (Rattus norvegicus) (UniProt P62483). The assay can be described thus: KvBeta enzyme negative modulators, primary screen, biochemical, NADPH fluorescence (AID 622;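 active = fluorescence slope higher than the sample average by over 3 SD, cut at about -0.22 in these data, passing the limit was not always enough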;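 also: slope of raw intensity against log time taken from 70 to 1610 s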). As to conditions: recombinant KvBeta, 4-cyanobenzaldehyde reduction, at 10 µM, stronger effect = higher value.
For assay [7] the target is unchanged. Description: KvBeta positive modulators, primary screen, biochemical, NADPH fluorescence (AID 623;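 active = NADPH fluorescence slope more negative than the mean of all samples by about 3 SD, 99.7% confidence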;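 also: fluorescence intensity change per second fitted from 20 to 320 s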). As to conditions: Recombinant KvBeta, NADPH fluorescence decrease slope, 10 min; at 10 µM; stronger effect = lower value.
In assay [8] the target is Alpha-2C adrenergic receptor (Homo sapiens) (UniProt P18825). The assay can be described thus: modulators of alpha2C/GIRK thallium flux, primary screen, cell-based, HEK293 alpha2C/GIRK1/2 (AID 624;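 active = fluorescence slope after compound addition differing from the mean of all screened samples at 99.7% confidence, in either direction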;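 also: slope of fluorescence ratio to pre-addition baseline per second over 15 to 24 s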). As to conditions: thallium flux BTC fluorescence, at 10 µM, actives lie on both sides.
Assay [9] can be described thus: inhibitors of larval lipid processing in zebrafish, primary screen, whole organism, PED6 fluorescence, gall bladder and intestine (AID 686;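 active = a full or partial loss of lipid-probe fluorescence in the fish gall bladder, intestine or both, judged by eye; inactive = no fluorescence loss, or compound toxic to the fish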;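 also: larvae 5 to 7 days old with five fish per well; signal comes from phospholipase A2 cleavage of quenched PED6 carried via bile; overnight exposure to compound and PED6 before scoring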). As to conditions: Zebrafish larvae PED6 lipid processing, fluorescence scoring; screened at 20 µM (by protocol).
Assay [10] can be described thus: inhibitors of Chlamydomonas gravitaxis, primary screen, whole organism, Chlamydomonas reinhardtii, WT vs cilia-less mutant, absorbance, 96-well (AID 463189).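 Also: 0% = wild type cc124 cells in DMSO and 100% = ciliumless bld1 mutant cells.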 As to conditions: OD600 absorbance, 2 days, at 10 µM, stronger effect = higher value.
Assay [11] is described as follows: inhibitors of Sendai virus-induced IRF3 signaling, primary screen, TLR/RLR signaling modifier project, cell-based, Sendai virus stimulus, luciferase, 10K MLSCN set (AID 602276;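 active = inhibition at or above 50% at 10 µM; inactive = inhibition below 50%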;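 also: firefly luciferase from ISG56 promoter only with Renilla not read in this screen; 0% = Sendai virus plus DMSO and 100% = medium plus DMSO without virus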). As to conditions: HEK293 RL24 IRF3 luciferase reporter, at 10 µM, stronger effect = higher value.
A short description of assay [12]: inhibitors of poly I:C-induced TLR3 signaling, primary screen, cell-based, poly I:C stimulus, luciferase, 10K MLSCN set (AID 602277;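 active = inhibition of the reporter signal at or above 50%; inactive = inhibition below 50%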). As to conditions: HEK293-TLR3 RL24 IRF3 luciferase reporter, at 10 µM, stronger effect = higher value. On the technique in general: Reporter assays use an easily measured gene product as a stand-in for the process of interest.
Where [13] appears, read: measured here: cell density z-score.
The mark [14] stands for this setting: measured here: nuclear c-Myc green intensity z-score.
Setting [15] is: measured here: nuclear pErk red intensity z-score, stronger effect = higher value.

Consider 9 compounds from PubChem BioAssay.

“And” between values parts separate entries of the source, which are not always exact repeats. Identical values can stand only once. The source made the active and inactive calls.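 The calls were made as follows, unless noted: active = inhibition at or above 50% relative to wild type and mutant plate controls; inactive = inhibition below 50%.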

Sequence of Dual specificity protein phosphatase 6 (Homo sapiens) (Q16828 whole entry, looked up): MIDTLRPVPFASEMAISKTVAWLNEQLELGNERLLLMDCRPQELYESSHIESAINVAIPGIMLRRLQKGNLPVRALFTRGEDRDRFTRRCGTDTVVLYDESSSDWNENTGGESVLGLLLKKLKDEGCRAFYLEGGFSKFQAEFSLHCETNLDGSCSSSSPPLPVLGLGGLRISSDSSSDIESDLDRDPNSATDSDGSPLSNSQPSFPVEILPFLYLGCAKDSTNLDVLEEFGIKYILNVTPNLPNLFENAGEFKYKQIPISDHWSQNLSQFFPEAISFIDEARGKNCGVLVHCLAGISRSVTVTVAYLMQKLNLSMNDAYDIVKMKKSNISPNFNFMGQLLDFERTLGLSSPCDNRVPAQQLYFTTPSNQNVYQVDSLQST
Sequence of Voltage-gated potassium channel subunit beta-2 (Rattus norvegicus) (P62483 whole entry, looked up): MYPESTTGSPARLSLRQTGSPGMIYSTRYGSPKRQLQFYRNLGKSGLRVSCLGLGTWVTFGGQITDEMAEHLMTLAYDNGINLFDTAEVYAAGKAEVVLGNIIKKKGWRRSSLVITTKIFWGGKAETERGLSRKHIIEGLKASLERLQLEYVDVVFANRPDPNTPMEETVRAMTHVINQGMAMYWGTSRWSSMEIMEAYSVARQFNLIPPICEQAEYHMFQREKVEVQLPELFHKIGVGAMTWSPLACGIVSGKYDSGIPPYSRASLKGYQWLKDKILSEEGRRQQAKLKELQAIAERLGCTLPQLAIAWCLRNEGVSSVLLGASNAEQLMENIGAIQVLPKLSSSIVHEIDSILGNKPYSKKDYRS
Sequence of Alpha-2C adrenergic receptor (Homo sapiens) (P18825 whole entry, looked up): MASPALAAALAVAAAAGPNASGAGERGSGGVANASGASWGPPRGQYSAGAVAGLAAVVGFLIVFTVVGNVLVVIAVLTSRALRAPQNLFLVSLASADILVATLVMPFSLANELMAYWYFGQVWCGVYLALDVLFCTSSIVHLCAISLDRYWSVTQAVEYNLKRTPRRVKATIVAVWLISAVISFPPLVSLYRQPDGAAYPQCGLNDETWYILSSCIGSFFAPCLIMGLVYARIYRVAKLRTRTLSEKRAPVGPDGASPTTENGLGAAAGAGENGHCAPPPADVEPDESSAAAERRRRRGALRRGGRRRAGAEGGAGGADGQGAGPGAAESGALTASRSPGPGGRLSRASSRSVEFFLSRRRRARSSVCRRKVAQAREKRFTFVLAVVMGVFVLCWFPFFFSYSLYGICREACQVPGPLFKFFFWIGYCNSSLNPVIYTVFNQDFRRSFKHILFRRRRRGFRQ

For orientation: inhibition means the drop in the measured response relative to a control, in per cent. `Cc1ccc(C)c(OCCCC(C)(C)C(=O)O)c1`: the cell count in [1] was determined as 624. The inhibition in assay [1] was -1.4% (inactive); in [3] it was -52.3% (inactive); in assay [5], 7.39% (inactive); in assay [10] it was 36% (inactive); in assay [11], 17.7% (inactive); in assay [12], 39.7% (inactive). The inhibition of aggregation in assay [2] is 26.1% (inactive). The figures for the nuclei count in assay [2] and in [3] were 107% and 122%, respectively. In addition, the z-score came to 0.389 in assay [4] (setting [13]), 0.0218 in [4] (setting [14]) and 0.246 in [4] (setting [15]). The fluorescence slope in [6] was -0.536 (inactive). Moreover, the NADPH fluorescence slope in [7] is -3.5e-05 (inactive). In addition, the slope in [8] was 0.00591 (inactive). Moreover, in assay [9], the compound was called inactive.

On to `CCCCNc1cc(C(=O)O)cc(S(N)(=O)=O)c1Oc1ccccc1`, for which the cell count in assay [1] stood at 603. Besides, the inhibition in assay [1] is -16.6% (inactive); in [3] it was -136% (inactive); in assay [5], 15.3% (inactive); in [10], 7.78% (inactive) and -7.14% (inactive); in assay [11], 13.2% (inactive); in assay [12] it was 38.2% (inactive). Besides, the inhibition of aggregation in assay [2] was -13.4% (inactive). Besides, the nuclei count was 110% in [2] and 140% in assay [3]. The z-score in assay [4] (setting [13]) is 0.424; in [4] (setting [14]) it was 0.482; in [4] (setting [15]), -0.678. Besides, in assay [6], the fluorescence slope was -0.47 (inactive). Further, the NADPH fluorescence slope in assay [7] is -6.3e-05 (inactive). The slope in assay [8] is 0.00446 (inactive). Moreover, the compound was called inactive in assay [9].

As for `CCCC(=O)N(Cc1cc2ccccc2[nH]c1=O)c1ccccc1OC`, the cell count in assay [1] is 429. Besides, the inhibition was -16.8% (inactive) in assay [1]; -133% (inactive) in [3]; 17.7% (inactive) in assay [5]; 27.4% (inactive) in assay [10]; 12% (inactive) in assay [11]; 14.8% (inactive) in [12]. Also, the inhibition of aggregation in [2] was -1.6% (inactive). The nuclei count in [2] amounted to 94.8%; in assay [3] it was 166%. The z-score in assay [4] (setting [13]) is 1.04; in [4] (setting [14]), -0.344; in [4] (setting [15]), -0.503. Besides, the fluorescence slope in assay [6] is -0.364 (inactive). In addition, the NADPH fluorescence slope in assay [7] is -8.5e-06 (inactive). In assay [8], the slope is 0.00461 (inactive). The call in assay [9] was inactive.

For the compound `Cc1nc(SC2C=CS(=O)(=O)C2)n[nH]1` (stereo not drawn), the cell count in assay [1] amounted to 427. Moreover, the inhibition is -0.8% (inactive) in assay [1]; -43.2% (inactive) in [3]; -6.86% (inactive) in assay [5]; -12% (inactive) in assay [10]; 14.6% (inactive) in [11]; 18.4% (inactive) in assay [12]. Besides, in [2], the inhibition of aggregation was 10.8% (inactive). Moreover, the nuclei count in assay [2] turned out to be 98.1%; in assay [3], 139%. In addition, the z-score in [4] (setting [13]) was -0.37; in [4] (setting [14]) it was 0.156; in assay [4] (setting [15]), 1.24. The fluorescence slope in assay [6] is -0.482 (inactive). Further, the NADPH fluorescence slope in assay [7] is -0.000222 (inactive). For the same compound, the slope in assay [8] is 0.00468 (inactive). The compound was called inactive in assay [9].

`CC(=O)[C@H]1[C@H](C#N)C[C@H]2[C@@H]3CC=C4C[C@@H](O)CC[C@]4(C)[C@H]3CC[C@@]21C`: in assay [1], the cell count stood at 645. For the same compound, the inhibition in assay [1] is -9.3% (inactive); in [3], -91.5% (inactive); in assay [5] it was -2.46% (inactive); in [10], 14.4% (inactive); in [11] it was 10.7% (inactive); in [12], 42.4% (inactive). The inhibition of aggregation in [2] was -4.8% (inactive). Also, the figures for the nuclei count in [2] and in assay [3] were 106% and 119%, respectively. Also, the values for the z-score in assay [4] (setting [13]), in assay [4] (setting [14]) and in assay [4] (setting [15]) were 0.975, -0.917 and -0.46, respectively. Moreover, the fluorescence slope in assay [6] is -0.457 (inactive). Further, the NADPH fluorescence slope in assay [7] was -4e-05 (inactive). Besides, the slope in assay [8] was 0.00539 (inactive). In [9], the compound was classed as inactive.

Regarding `CC(=O)OCC(=O)[C@@]12OC3(CCCC3)O[C@@H]1C[C@H]1[C@@H]3CCC4=CC(=O)C=C[C@]4(C)[C@@]3(F)[C@@H](O)C[C@@]12C`, the cell count in assay [1] was found to be 609. In addition, the inhibition in [1] is -5.2% (inactive); in assay [3], -15.3% (inactive); in assay [5] it was 5.42% (inactive); in assay [10] it was 22.1% (inactive); in assay [11], 8.27% (inactive); in assay [12], 39.3% (inactive). Further, in assay [2], the inhibition of aggregation is -15.8% (inactive). Moreover, the values for the nuclei count in assay [2] and in assay [3] were 51.6% and 118%, respectively. Also, the z-score came out at 0.724 in assay [4] (setting [13]), 0.328 in assay [4] (setting [14]) and 0.81 in assay [4] (setting [15]). In addition, the fluorescence slope in assay [6] was -0.54 (inactive). Besides, the NADPH fluorescence slope in assay [7] was -2.6e-05 (inactive). Further, in assay [8], the slope was 0.0055 (inactive). Also, the result in [9] was inactive.

For the compound `COC(=O)c1cc(Br)c(=O)n(Cc2cccnc2)c1`, the cell count in assay [1] was 578. The inhibition in [1] was 3% (inactive); in assay [3], -15.9% (inactive); in assay [5] it was -3.5% (inactive); in [10], -26.1% (inactive); in assay [11], 9.75% (inactive); in [12] it was 17.7% (inactive). The inhibition of aggregation in assay [2] is -10.7% (inactive). Moreover, the nuclei count is 108% in assay [2] and 109% in assay [3]. Moreover, the z-score in assay [4] (setting [13]) was -0.222; in assay [4] (setting [14]) it was 1.1; in assay [4] (setting [15]) it was -1.83. Further, the fluorescence slope in assay [6] was -0.545 (inactive). The NADPH fluorescence slope in assay [7] was -2.2e-05 (inactive). For the same compound, the slope in [8] is 0.00588 (inactive). For the same compound, the compound was classed as inactive in assay [9].

Regarding `O=C(CCCN1CC=C(n2c(=O)[nH]c3ccccc32)CC1)c1ccc(F)cc1`, in assay [1], the cell count was 658. For the same compound, the inhibition in assay [1] was -2.1% (inactive); in assay [3], -156% (inactive); in [5], 19.2% (inactive); in assay [10], 5.84% (inactive); in [11] it was -12.2% (inactive); in assay [12], -37.3% (inactive). Also, the inhibition of aggregation in assay [2] was -8.1% (inactive). Further, the nuclei count turned out to be 105% in assay [2] and 128% in assay [3]. The z-score in assay [4] (setting [13]) is -0.186; in assay [4] (setting [14]), 0.167; in assay [4] (setting [15]) it was 0.602. In addition, the fluorescence slope in assay [6] is -0.516 (inactive). Also, the NADPH fluorescence slope in [7] is -7.4e-05 (inactive). Besides, the slope in assay [8] is 0.00484 (inactive). Also, in [9], the result was inactive.

Regarding `COc1ccc(Nc2nc(Nc3ccc(OC)cc3)nc(-n3[nH]c(=O)c(C)c3C)n2)cc1`, the cell count in assay [1] was determined as 656. The inhibition in assay [1] was -10.8% (inactive); in assay [3], -17.7% (inactive); in assay [5] it was 13.9% (inactive); in assay [10], 2.29% (inactive); in assay [11] it was 22.1% (inactive); in assay [12], 8.22% (inactive). Besides, in assay [2], the inhibition of aggregation is 0.5% (inactive). The nuclei count came to 124% in assay [2] and 122% in assay [3]. For the same compound, the figures for the z-score in assay [4] (setting [13]), in [4] (setting [14]) and in [4] (setting [15]) were -0.0693, 1.31 and 0.0692, respectively. The fluorescence slope in assay [6] was -0.474 (inactive). For the same compound, the NADPH fluorescence slope in assay [7] is -5.6e-05 (inactive). Further, the slope in assay [8] is 0.00543 (inactive). In addition, in [9], the result was inactive.
